Records with an inconclusive call do not appear. Activity calls are given as the source filed them. Unless noted, calls come from the whole dose curve; as a rule, active = well fitted curve in the direction sought with a large enough effect; inconclusive = small, poorly fitted or top-dose-only effect, or another doubt; inactive = no such curve, though single readings can be large; an effect the other way counts as inactive or inconclusive.
What was measured:
[1] = target: Cellular tumor antigen p53 (Homo sapiens) (UniProt P04637); assay: Primary qHTS for small molecule compounds that upregulate eGFP-tagged delta133p53alpha (in C-terminal) cells. (AID 2060324)
Cellular tumor antigen p53 (Homo sapiens), sequence (P04637 whole entry, looked up): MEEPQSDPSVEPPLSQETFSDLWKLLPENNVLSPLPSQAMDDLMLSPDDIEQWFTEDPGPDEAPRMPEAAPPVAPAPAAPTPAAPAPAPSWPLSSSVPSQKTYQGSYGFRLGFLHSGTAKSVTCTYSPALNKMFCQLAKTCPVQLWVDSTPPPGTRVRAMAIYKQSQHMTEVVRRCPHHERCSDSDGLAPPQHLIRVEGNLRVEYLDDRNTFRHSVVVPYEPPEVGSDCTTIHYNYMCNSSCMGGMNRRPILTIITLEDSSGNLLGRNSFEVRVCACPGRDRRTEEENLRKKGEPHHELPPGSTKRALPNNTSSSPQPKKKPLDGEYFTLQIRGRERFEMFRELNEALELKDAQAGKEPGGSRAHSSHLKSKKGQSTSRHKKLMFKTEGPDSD
Summary of the method: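 In this qHTS, GFP-tagged delta133p53alpha levels are measured in fixed NCI-H358 cells after 24 h compound exposure at 37 °C. The cells are pre-induced with 100 ng/ml doxycycline, and signal is normalized to DMSO-treated wells as 0%.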

[2] = target: Aldehyde dehydrogenase, mitochondrial (Homo sapiens) (UniProt P05091); assay: qHTS for Inhibitors of the Aldehyde Dehydrogenase Family (ALDH2) Validation screens (AID 2061302; active = well fitted inhibition curve with a large enough effect; title and protocol of this record describe different tests)
[3] = target: Retinaldehyde dehydrogenase 3 (Homo sapiens) (UniProt P47895); assay: qHTS for Inhibitors of the Aldehyde Dehydrogenase Family (ALDH1A3) Validation screen (AID 2061312); note: nearly all actives have a fitted effect of over 45% in size
[4] = target: Aldehyde dehydrogenase, mitochondrial (Homo sapiens) (UniProt P05091); assay: qHTS for Inhibitors of the Aldehyde Dehydrogenase Family (ALDH2) Primary screen (AID 2061308); note: nearly all actives have a fitted effect of over 55% in size
[5] = target: Retinaldehyde dehydrogenase 3 (Homo sapiens) (UniProt P47895); assay: qHTS for Inhibitors of the Aldehyde Dehydrogenase Family (ALDH1A3) Primary screen (AID 2061315)
[6] = BET inhibitor-based combinations targeting novel dependencies in MECOM-rearranged (r) AML: MV-4-11 cell line (AID 2202233); note: nearly all actives have a fitted effect of over 45% in size
Summary of the method: (§1)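 Normalized to DMSO and empty-well controls, the luminescence data from CellTiter-Glo after 48 hr drug exposure were fitted across 11 concentrations. Reported metrics are area under the dose-response curve and its Z-transformed form.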

[7] = BET inhibitor-based combinations targeting novel dependencies in MECOM-rearranged (r) AML: HNT-34 cell line (AID 2202234); note: nearly all actives have a fitted effect of over 35% in size
Summary of the method: as §1

[8] = BET inhibitor-based combinations targeting novel dependencies in MECOM-rearranged (r) AML: AML-191 cell line (AID 2202236; note: nearly all actives have a fitted effect of over 35% in size)
Summary of the method: (§2)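 Here, 11-point titrations of each agent were applied to 500 seeded cells and incubated 48 hr; CellTiter-Glo signal, scaled against DMSO and empty wells, was integrated as AUC, then Z-scored within the individual line.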

[9] = BET inhibitor-based combinations targeting novel dependencies in MECOM-rearranged (r) AML: AML-194 cell line (AID 2202237; note: nearly all actives have a fitted effect of over 40% in size)
Summary of the method: as §2

Measured: Potency

CC(N)Cc1c[nH]c2ccc(O)cc12 (stereo not given)
inactive: [1] | [2] | [3]

CC(NC(C)(C)C)C(=O)c1cccc(Cl)c1 (stereo not given)
inactive: all assays above

Cc1ncsc1CCCl
inactive: [2]

CCCN(CCC)C1CCc2cccc(O)c2C1 (stereo not given)
inactive: [2] | [3]
